# Activity calls are given as the source filed them.
# Assay: probe aXIP binding to arrayed compounds – biochemical, NeuroSMM set, 635/667 nm fluorescence, primary screen (AID 1119);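 note: probe is the protein aXip251-270 applied at 1 µg/mL to compound-printed slides; binding of probe to printed compounds measured as 667 nm fluorescence plus signal to noise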
# Conditions: small-molecule microarray, higher = more signal, called active from +8 up or from −8 down
row,Compound,composite Z-score
1,Cc1ccc(S[C@]2(C(=O)NCc3ccccc3)CC(=O)N(C3CCCCC3)[C@@H]2c2ccc(CO)cc2I)cc1,-0.0202 (inactive)
2,COc1ccc([Si](C)(C)[C@@H]2[C@@H](CC(=O)N3Cc4ccccc4C[C@H]3CO)O[C@]3(C(=O)N(Cc4ccc(N5C(=O)c6cccc7cccc5c67)cc4)c4ccccc43)[C@H]2C)cc1,0.535 (inactive)
3,CCOC(=O)C[C@H]1[C@H](OC(=O)c2ccccc2-c2ccccc2)[C@@H](NC(=O)c2ccc3ccccc3n2)c2cc(OCCCO)ccc2N1C(=O)Cc1ccc(OC)cc1,-0.891 (inactive)
4,CCOc1cc(C(O)C2C=CC3C(=O)NC(=O)C3N2Nc2ccc(Cl)cc2Cl)ccc1O (centres undefined),0.568 (inactive)
5,Cc1ccc(NN2C(C(O)c3c(F)cccc3Cl)C=CC3C(=O)N(C4CCCCC4)C(=O)C32)cc1 (centres undefined),0.788 (inactive)
6,CCOC(=O)C[C@H]1[C@H](OC(=O)c2ccc(-c3ccccc3)cc2)[C@@H](NC(=O)CC(C)C)c2cc(OCCCO)ccc2N1C(=O)c1ccc2ccccc2n1,-0.122 (inactive)
7,COC(=O)[C@@]1(Cc2ccccc2)[C@H]2c3cc(C(=O)N4CCCC4)n(CCc4ccccn4)c3C[C@H]2CN1C(=O)c1ccccc1,-1.17 (inactive)
8,Cc1ccc(S[C@]2(C(=O)NC(C)C)CC(=O)N(Cc3cc(C(F)(F)F)cc(C(F)(F)F)c3)[C@@H]2c2ccc(CO)cc2)cc1,-0.459 (inactive)

# Assay: probe aNOTCH3 binding on compound microarray – biochemical, small-molecule microarray, 635/667 nm fluorescence, primary screen (AID 1120);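 note: probe is a biotin-tagged antibody raised against NOTCH3 rather than NOTCH3 protein; score merges spot fluorescence near 667 nm with spot signal to noise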
# Conditions: higher = more signal
row,Compound,composite z-score
1,CC(C)[Si]1(C(C)C)OCc2cc(C3CC3)nc(-c3ccc(Oc4ccccc4)cc3)c21,-0.177
2,O=C1NC(=O)C2C1C=CC(C(O)c1ccco1)N2Nc1ccc(Cl)cc1Cl (centres undefined),-0.0967
3,Cc1ccc(N2C(=O)c3ccccc3[C@@H](C(=O)NCCCN(C)C)[C@@H]2c2ccc(CO)cc2)nc1,-0.416
4,CCCCCCc1nc(Cc2cc(OC)c(OC)c(OC)c2)cc2c1[Si](C(C)C)(C(C)C)OC2,-0.0395
5,CCOC(=O)C1=C[C@@H](C(C)(C)C)N(S(=O)(=O)c2ccc(C)cc2)[C@H]1c1cccc2ccccc12,0.0327
6,COc1cc2c(cc1O)C(c1cccs1)N(Cc1cc3c(cc1Br)OCO3)CC2 (centres undefined),0.0438
7,C=CCNC(=O)[C@@H]1[C@H]2C(=O)O[C@H](c3ccccc3)[C@H](c3ccccc3)N2[C@H](c2ccccc2OCCO)[C@@]12C(=O)Nc1ccc(C#CCC(C(=O)OC)C(=O)OC)cc12,0.514
8,C=CCN1C(=O)[C@]2(CCS(=O)(=O)c3ccccc3)N=C(c3ccc(OCCCO)cc3)O[C@@H]2c2ccccc21,0.177
9,CC(c1ccccc1)C(O)C1C=CC2C(=O)N(C)C(=O)C2N1Nc1ccccc1 (centres undefined),0.5
10,N#Cc1ccc(NN2C(C(O)c3ccc(Br)cc3)C=CC3C(=O)N(c4ccccc4)C(=O)C32)cc1 (centres undefined),0.43
11,COc1ccc([Si](C)(C)[C@@H]2[C@@H](CCO)O[C@]3(C(=O)N(Cc4cccc(NC(=O)[C@H](C)O)c4)c4ccccc43)[C@H]2C)cc1,-0.147
12,CCCCC(CC)C(O)C1C=CC2C(=O)N(C)C(=O)C2N1Nc1ccccc1 (centres undefined),0.0934
13,COCCOC(=O)N1C(=O)[C@@]2(c3cc(C#CCCO)ccc31)[C@H](c1ccc(OCCO)cc1)N1[C@H](c3ccccc3)[C@H](c3ccccc3)OC(=O)[C@H]1[C@@H]2C(=O)Nc1nc2ccccc2s1,0.0556
14,[N-]=[N+]=NCc1ccccc1[C@@H]1OC(c2ccc(OCCCO)cc2)=N[C@]1(CCS(=O)(=O)c1ccccc1)C(=O)O,0.0311
15,O=C1C[C@]2(c3ccc([N+](=O)[O-])cc3)C(=O)N(C3CC3)c3cc(CO)ccc3[C@H]2N1CC12CC3CC(CC(C3)C1)C2,-0.213
16,CCCC[C@@H]1C[C@H]1[C@@H](NC(=O)c1cccs1)c1ccccc1C(F)(F)F,0.265
17,O=C(Cc1ccccc1)[C@H]1C2C=CCCC(c3ccccc3)=C2CN1Cc1ccccc1 (some centres undefined),-0.166
18,COC(=O)[C@]1(CCS(=O)(=O)c2ccccc2)N=C(c2ccc(OCCCO)cc2)O[C@@H]1c1ccccc1N=[N+]=[N-],0.359

row,Compound,composite z-score
1,COCCOC(=O)N1C(=O)[C@@]2(c3cc(C#CC4=CCCCC4)ccc31)[C@H](c1ccccc1OCCO)N1[C@H](c3ccccc3)[C@H](c3ccccc3)OC(=O)[C@H]1[C@@H]2C(=O)N1CCN(c2ncccn2)CC1,0.212
2,CN(C)C(=O)[C@@]1(Cc2ccccc2)N=C(c2ccc(OCCCO)cc2)O[C@H]1c1ccccc1,0.738
3,COc1ccc(C#Cc2ccc3c(c2)[C@]2(C(=O)N3)[C@H](C(=O)O)[C@H]3C(=O)O[C@H](c4ccccc4)[C@H](c4ccccc4)N3[C@@H]2c2ccc(O)cc2)cc1,-0.243
4,CCCCC[C@H]1OC[C@@]23C=C(Br)[C@@H](CC12)[C@@]1(CO1)C3=O (some centres undefined),-0.126
5,CC1CC/C=C\[C@H]2OC34C=CCN(c5ccc(Cl)cc5)C(=O)[C@H]3N(C(C)CO)C(=O)[C@]4(C)C2C(=O)O1 (some centres undefined),-0.322
6,COc1cc2c(cc1O)C(C1CC1)N(Cc1cccc(OC(F)(F)F)c1)CC2 (centres undefined),-0.0824
7,COc1cc(C(O)C2C=CC3C(=O)N(C)C(=O)C3N2Nc2ccccc2)cc(OC)c1OC (centres undefined),0.962
8,[N-]=[N+]=NCc1ccccc1[C@H]1OC(c2ccc(OCCCO)cc2)=N[C@@]1(Cc1ccccc1N=[N+]=[N-])C(=O)NCC(O)CO (some centres undefined),0.483
9,COC(=O)[C@@]1(Cc2ccc(OC)cc2)[C@H]2c3cc(C(=O)N(C)C)n(Cc4ccc(OC(F)(F)F)cc4)c3C[C@H]2CN1C(=O)c1ccccc1,0.11
10,C=C(/C(=C/C[C@H](OC(C)=O)c1ccc(CO)o1)c1cnc2ccccc2c1)C(C)C,0.245
11,Cc1ccc(S[C@]2(C(=O)NCc3ccccc3)CC(=O)N(C3CCCCC3)[C@@H]2c2ccc(CO)cc2I)cc1,0.0301
12,COc1ccc([Si](C)(C)[C@@H]2[C@@H](CC(=O)N3Cc4ccccc4C[C@H]3CO)O[C@]3(C(=O)N(Cc4ccc(N5C(=O)c6cccc7cccc5c67)cc4)c4ccccc43)[C@H]2C)cc1,0.171
13,CCOC(=O)C[C@H]1[C@H](OC(=O)c2ccccc2-c2ccccc2)[C@@H](NC(=O)c2ccc3ccccc3n2)c2cc(OCCCO)ccc2N1C(=O)Cc1ccc(OC)cc1,0.033
14,CCOc1cc(C(O)C2C=CC3C(=O)NC(=O)C3N2Nc2ccc(Cl)cc2Cl)ccc1O (centres undefined),-0.152
15,Cc1ccc(NN2C(C(O)c3c(F)cccc3Cl)C=CC3C(=O)N(C4CCCCC4)C(=O)C32)cc1 (centres undefined),0.102
16,CCOC(=O)C[C@H]1[C@H](OC(=O)c2ccc(-c3ccccc3)cc2)[C@@H](NC(=O)CC(C)C)c2cc(OCCCO)ccc2N1C(=O)c1ccc2ccccc2n1,0.041
17,COC(=O)[C@@]1(Cc2ccccc2)[C@H]2c3cc(C(=O)N4CCCC4)n(CCc4ccccn4)c3C[C@H]2CN1C(=O)c1ccccc1,0.682
18,Cc1ccc(S[C@]2(C(=O)NC(C)C)CC(=O)N(Cc3cc(C(F)(F)F)cc(C(F)(F)F)c3)[C@@H]2c2ccc(CO)cc2)cc1,-0.384

# From PubChem BioAssay
